Screening data from PubChem.
DAX1 inh-1 = DAX1 (NR0B1) inhibitors on StAR promoter, primary screen, cell-based, luminescence, SF-1 (NR5A1), full-length DAX-1. HEK293T StAR-luciferase reporter, SF-1/DAX-1 repression relief. inhibition, % at 6.8 µM. actives 1.1% (n = 370,000). AID 652010, 2013;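 active means inhibition above the mean over all tested compounds plus 3 SD, cut at about 3.6% in these data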;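 further: higher inhibition means more luminescence from relief of DAX-1 repression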
hgDAF12 agonist = H. glycines DAF-12 receptor agonists, primary screen, cell-based, luminescence, HEK293, GAL4 fusion, UAS-luciferase. activation, % at 6.8 µM. actives 1.8% (n = 370,000). HEK293 GAL4-hgDAF12 UAS-luciferase reporter, agonist luminescence; normalized to butyrate control;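 active means activation above a cutoff set at the mean of all screened compounds plus 3 SD, cut at about 10% in these data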
DAX1 inh-2 = DAX1 (NR0B1) inhibitors, primary screen, cell-based, HEK293, Gal4-DAX1, luciferase luminescence; HEK293 Gal4-DAX1 luciferase reporter; actives 0.99% (n = 340,000); inhibition, % at 6.75 µM; AID 504766, 2011;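 active means inhibition above the mean over all tested compounds plus 3 SD, cut at about 4.2% in these data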;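 further: inhibition shows as a rise in luminescence from relieved DAX1 repression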
Target sequence (P51843 207-470 limits assumed): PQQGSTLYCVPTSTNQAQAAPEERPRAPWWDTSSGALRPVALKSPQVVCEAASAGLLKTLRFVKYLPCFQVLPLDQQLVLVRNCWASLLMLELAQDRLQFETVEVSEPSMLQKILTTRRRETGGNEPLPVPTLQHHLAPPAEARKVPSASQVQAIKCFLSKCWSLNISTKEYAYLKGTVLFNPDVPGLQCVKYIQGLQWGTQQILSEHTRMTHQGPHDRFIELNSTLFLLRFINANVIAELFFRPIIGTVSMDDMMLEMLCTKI
ssDAF12 agonist = S. stercoralis DAF-12 nuclear receptor activators, primary screen, cell-based, luminescence, HEK293, GRIP1 co-expression, lit1-tk-luc | Nuclear hormone receptor DAF-12 (Strongyloides stercoralis) | HEK293 ssDAF-12/GRIP1 lit1-tk-luc reporter; % of 3 µM dafachronic acid response | activation, % at 6.8 µM | actives 1% (n = 370,000) | AID 652126, 2013;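 active means activation above the mean over all tested compounds plus 3 SD, cut at about 0.9% in these data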
SMARCA2 activ = SMARCA2 (BRM) function activators, primary screen, cell-based, luminescence, high throughput | MG213 cells, MMTV-luciferase reporter, dexamethasone, overnight | activation, % at 9.1 µM | actives 1% (n = 370,000) | AID 652017, 2013; in the data active means activation above about 7.8%
hcDAF12 agonist = H. contortus DAF-12 nuclear receptor activators, primary screen, cell-based, luminescence, HEK293, lit1-tk-luc reporter. AID 652067, 2013. activation, % at 6.8 µM. HEK293 hcDAF-12 lit1-tk-luc reporter; 0% DMSO, 100% Δ7-dafachronic acid. actives 1.4% (n = 370,000);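 active means activation above the mean of all tested compounds plus 3 SD, cut at about 5.5% in these data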
LXR ag = LXR agonists, Gal4 luciferase reporter, confirmation, counter-screen for hcDAF-12 agonist project, cell-based, luminescence, HEK293, H. contortus campaign | shares compounds with hcDAF12 agonist | HEK293 Gal4-LXR tk-luc reporter, 24 h; normalized: DMSO 0%, positive control 100% | activation, % at 6.8 µM | 3,400 tested, under 10 active | AID 743027, 2013;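 active means mean percent activation of the reporter above a cutoff set as the average over tested compounds plus their standard deviation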
hcDAF12 conf = H. contortus DAF-12 receptor agonists, confirmation, cell-based, luminescence, HEK293, lit1-tk-luc, triplicate; shares compounds with hcDAF12 agonist; HEK293 hcDAF-12 lit1-tk-luc reporter; % of Δ7-dafachronic acid response; activation, % at 6.8 µM; actives 61% (n = 3,400); AID 743032, 2013;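 active means mean activation across triplicate tests above the threshold derived from the earlier primary screen, cut at about 5.5% in these data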
hgDAF12 ag = H. glycines DAF-12 receptor agonists, confirmation, cell-based, luminescence, HEK293, GAL4-LBD fusion; shares compounds with hgDAF12 agonist; HEK293 GAL4-hgDAF12 luciferase reporter, agonist mode; percent of butyrate response; activation, % at 6.8 µM; actives 80% (n = 3,300);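 active means mean activation over triplicate wells above the hit cutoff derived from the earlier primary screen, cut at about 11% in these data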
LXRb DAF12 ctr = LXR agonists, Gal4 luciferase reporter, confirmation, counter-screen for hgDAF-12 agonist project, cell-based, luminescence, HEK293, H. glycines campaign; shares compounds with hgDAF12 agonist; 24 h; activation, % at 6.8 µM; 3,300 tested, under 10 active;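 active means mean activation of the triplicate above a set limit carried over from the primary screen, none filed active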
Large screens that a line does not name were inactive (follow-up assays come after a bar, where shown). Rows were chosen to be rich in hits. Some 4.8% of all compounds tested hit in one or more screens of this group.

O=[N+]([O-])c1ccc2nc(-c3ccc(Cl)cc3)[nH]c2c1	DAX1 inh-1 4.1, hgDAF12 agonist 22, ssDAF12 agonist 1.2, hcDAF12 agonist 9.9 | LXR ag inactive | hcDAF12 conf 5.9 | hgDAF12 ag 20 | LXRb DAF12 ctr inactive
O=c1[nH]c(N/N=C\c2ccc(F)cc2)nc2ccccc12	hgDAF12 agonist 15.4, ssDAF12 agonist 1.6, hcDAF12 agonist 8.4 | LXR ag inactive | hcDAF12 conf inactive | hgDAF12 ag 18.3 | LXRb DAF12 ctr inactive
O=C(OCC#CCSc1nnc(-c2ccc(F)cc2)o1)c1ccc(F)cc1	none (no result: DAX1 inh-1, DAX1 inh-2, SMARCA2 activ)
CC(=NC1CCCCC1)C1=C(O)c2ccccc2C1=O	DAX1 inh-1 4.2, hgDAF12 agonist 16, hcDAF12 agonist 8.1 | LXR ag inactive | hcDAF12 conf 5.8 | hgDAF12 ag 15 | LXRb DAF12 ctr inactive
COc1ccc(C(=O)/C(=C\c2ccco2)N2C=CC=CC2=C(C#N)C#N)cc1	none (no result: DAX1 inh-1, hgDAF12 agonist, ssDAF12 agonist, SMARCA2 activ, hcDAF12 agonist)
COC1C(O)CCC2(CO2)C1C1(C)OC1CC=C(C)C (stereo unspecified)	none (no result: DAX1 inh-2)
C=CCN(CC#Cc1cccnc1)Cc1ccc(OC)cc1OC	none (no result: DAX1 inh-2)
CC(C)(C)c1ccc(/C=C/C(=O)N2CCOCC2)cc1	none
Cc1ccc(NC(=O)c2cc3ccccc3oc2=N)cc1	DAX1 inh-1 3.7, hgDAF12 agonist 14, ssDAF12 agonist 0.9, hcDAF12 agonist 11 | LXR ag inactive | hcDAF12 conf 17 | hgDAF12 ag inactive | LXRb DAF12 ctr inactive
Clc1ccccc1-c1nnc(-c2cccs2)o1	hgDAF12 agonist 20, DAX1 inh-2 9.4, ssDAF12 agonist 1.0, hcDAF12 agonist 11 | LXR ag inactive | hcDAF12 conf 8.1 | hgDAF12 ag 24 | LXRb DAF12 ctr inactive
Cc1c(N=C2C=C(Br)C(=O)C(Br)=C2)c(=O)n(-c2ccccc2)n1C	none
COc1cc2ccccc2cc1C(=O)Nc1ccc(C)cc1	hgDAF12 agonist 19, DAX1 inh-2 5.9, ssDAF12 agonist 1.0, hcDAF12 agonist 17 | LXR ag inactive | hcDAF12 conf 12 | hgDAF12 ag 20 | LXRb DAF12 ctr inactive
Cc1ccc(OCC(=O)c2cc(C)n(C3CC3)c2C)c([N+](=O)[O-])n1	none
S=C1NCN(Cc2ccccc2)CN1	none
CC(C)c1ccc(NC(=O)COc2ccc(F)cc2C(=O)c2cnn(-c3ccccc3)c2)cc1	DAX1 inh-1 4.1, hgDAF12 agonist 18.0, ssDAF12 agonist 2.2, hcDAF12 agonist 12.2 | LXR ag inactive | hcDAF12 conf 13.7 | hgDAF12 ag 17.4 | LXRb DAF12 ctr inactive
C/C(=N/NS(=O)(=O)c1ccc(Br)cc1)c1c[nH]c2ccccc12	none
CCCCN(C)CCCNC(=O)c1cc(Nc2ccc(OC)c(OC)c2)nc2ccccc12	hcDAF12 agonist 7.8 | LXR ag inactive | hcDAF12 conf inactive
COc1ccc2nc(NC(=O)c3ccccc3F)sc2c1	hgDAF12 agonist 15.8, hcDAF12 agonist 6.9 | LXR ag inactive | hcDAF12 conf 6.2 | hgDAF12 ag 21.0 | LXRb DAF12 ctr inactive
Cn1ccnc1Sc1ccc(/C=N/NC(=O)c2ccccc2O)cc1[N+](=O)[O-]	hcDAF12 agonist 9.5 | LXR ag inactive | hcDAF12 conf 7.2
Cc1ccc(Nc2nc(N)nc(CSC(=S)N3CCOCC3)n2)cc1	none
O=[N+]([O-])c1ccccc1COc1ccc(Cl)c2cccnc12	hgDAF12 agonist 15, DAX1 inh-2 4.8, hcDAF12 agonist 9.1 | LXR ag inactive | hcDAF12 conf 7.8 | hgDAF12 ag 16 | LXRb DAF12 ctr inactive
Cc1cccc(/C=C(\C(=O)C(=O)O)c2ccc3ccccc3n2)c1	hgDAF12 agonist 21, ssDAF12 agonist 1.8, hcDAF12 agonist 11 | LXR ag inactive | hcDAF12 conf 8.1 | hgDAF12 ag 14 | LXRb DAF12 ctr inactive
Cc1ccc(NC(=O)c2ccc(Cl)cc2Cl)cc1O	hgDAF12 agonist 17, DAX1 inh-2 7.7, ssDAF12 agonist 1.9, hcDAF12 agonist 9.6 | LXR ag inactive | hcDAF12 conf 6.2 | hgDAF12 ag 15 | LXRb DAF12 ctr inactive
COC(=O)[C@]12C[C@H](CC(=O)NCc3ccc(C)o3)C(=O)N(Cc3ccco3)C1=C[C@H](C(C)(C)C)O[C@@H]2C	none (no result: DAX1 inh-2)
Cc1ccc2nc(NC(=O)c3ccccc3F)sc2c1	hgDAF12 agonist 18.7, ssDAF12 agonist 1.6, hcDAF12 agonist 12.7 | LXR ag inactive | hcDAF12 conf 14.9 | hgDAF12 ag 20.3 | LXRb DAF12 ctr inactive
Cc1nnc(NC(=O)C2COc3ccccc3O2)s1 (stereo unspecified)	none
Cc1ccc(CNc2ccc3c(c2)nc(C)n3C)cc1	hgDAF12 agonist 16, ssDAF12 agonist 1.3, hcDAF12 agonist 16 | LXR ag inactive | hcDAF12 conf 6.4 | hgDAF12 ag 17 | LXRb DAF12 ctr inactive
COC(=O)C1CCN(C(=O)CCn2nnc(-c3cccs3)n2)CC1	none (no result: DAX1 inh-2)
CCC(=O)NC(=S)Nc1ccccc1F	none
O=C(N/N=C/c1cn(-c2ccccc2)nc1-c1cc2ccccc2o1)c1ccncc1	hgDAF12 agonist 19.2, ssDAF12 agonist 2.0, hcDAF12 agonist 6.8 | LXR ag inactive | hcDAF12 conf inactive | hgDAF12 ag 15.4 | LXRb DAF12 ctr inactive
CC1=C2NC(N)=[N+](Cc3ccccc3)CC2n2c(=O)n(-c3ccccc3)c(=O)n2C1 (stereo unspecified)	none (no result: DAX1 inh-2)
COC(=O)C1=C(C)N(CCc2ccccc2)C(=O)C1(NS(=O)(=O)c1ccc(NC(C)=O)cc1)C(F)(F)F (stereo unspecified)	none
CCCCCC(=O)NC1CCCCN(C)C1=O (stereo unspecified)	none (no result: DAX1 inh-2)
